# TIM10 inh: growth inhibitors of TIM10 yeast strain. actives 1.4% (n = 330,000). S. cerevisiae TIM10 strain growth, BacTiter-Glo luminescence, 24 h. inhibition, % at 10 µM;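 active = inhibition of 40% or more at the single tested concentration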;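 also: wild-type TIM10 isogenic control strain grown at permissive 25 °C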
# PfHsp90 set2: inhibits growth of yeast expressing Plasmodium falciparum Hsp90; S. cerevisiae expressing PfHsp90, BacTiter-Glo ATP, 48 h; yeast lacking PDR1 and PDR3 efflux regulators; inhibition, % at 9.4 µM; actives 0.32% (n = 310,000);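 active = every replicate shows inhibition above about 80%, whatever the replicate mean, limit read from the data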;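 also: 0% = DMSO neutral controls and 100% = 20 µM radicicol positive controls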
# tim10-1 inh: tim10-1 yeast growth inhibition. AID 463190. actives 2.2% (n = 330,000). inhibition, % at 20 µM. S. cerevisiae tim10-1 ts strain growth, BacTiter-Glo, 24 h;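 active = inhibition of at least 40%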;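 also: mutant grown at 25 °C; 0% = DMSO wells with yeast and 100% = wells holding no yeast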
# ATG4B inhibitor: blocks human ATG4B protease cleavage of LC3 substrate; actives 0.51% (n = 340,000); Q9Y4P1; inhibition, % at 8.33 µM; AID 504462; ATG4B cleavage of LC3-PLA2, NBD-HPC fluorescence, 1 h; in the data active = inhibition above about 40%
# Target sequence (Q9Y4P1 whole entry, looked up): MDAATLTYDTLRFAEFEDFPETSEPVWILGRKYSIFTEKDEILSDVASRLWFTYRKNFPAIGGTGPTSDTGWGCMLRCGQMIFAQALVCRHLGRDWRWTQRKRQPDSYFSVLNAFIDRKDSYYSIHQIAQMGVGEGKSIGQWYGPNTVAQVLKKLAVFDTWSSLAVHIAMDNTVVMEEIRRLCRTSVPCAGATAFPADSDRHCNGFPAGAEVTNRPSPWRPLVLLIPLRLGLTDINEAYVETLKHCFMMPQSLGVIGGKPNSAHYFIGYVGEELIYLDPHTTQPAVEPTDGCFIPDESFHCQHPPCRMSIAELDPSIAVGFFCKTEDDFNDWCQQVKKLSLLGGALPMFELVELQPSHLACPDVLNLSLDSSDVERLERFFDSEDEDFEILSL
# tim23-1 inh: growth inhibitors of tim23-1 mutant yeast; S. cerevisiae tim23-1 growth, BacTiter-Glo luminescence, 24 h; inhibition, % at 20 µM; actives 1.3% (n = 330,000); AID 463212;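 active = growth inhibition of the mutant yeast at or above 50%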;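 also: temperature-sensitive mutant grown at 25 °C; plate controls were DMSO-treated mutant yeast for no effect and medium wells lacking yeast for full effect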
# SKKanGAS inh: inhibitors of SKKanGAS S. pyogenes growth in kanamycin (SK-promoter or general growth effect) | BacTiter-Glo, 6 h | inhibition, % at 7.5 µM | actives 1.3% (n = 300,000);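 active = mean replicate score, as percent of positive control median, at least 50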;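 also: strain carries kanamycin resistance gene driven by streptokinase promoter and grows in 40 µg/ml kanamycin; loss of luminescence reflects streptokinase promoter inhibition or plain growth inhibition; 0% = median of DMSO wells and 100% = positive control at its reference dose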
# tim10-1 confirm: tim10-1 yeast growth inhibition, confirmed. S. cerevisiae tim10-1 ts strain growth, BacTiter-Glo, 24 h. inhibition, % at 20 µM. actives 56% (n = 7,400). shares compounds with tim10-1 inh;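 active = inhibition of yeast growth at or above a set limit in either of two repeat tests at 20 µM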;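 also: tim10-1 mutant grown at permissive 25 °C to find synthetic lethal compounds; 0% = DMSO yeast wells and 100% = medium wells without yeast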
# Starred values were filed as active, the others as inactive; · = not tested or not shown. Only some compounds are listed: those with a hit (about 4.7% of all), similar ones and a draw of the others.
SMILES,TIM10 inh,PfHsp90 set2,tim10-1 inh,ATG4B inhibitor,tim23-1 inh,SKKanGAS inh,tim10-1 confirm
Cc1cc(C)c2sc(NC(=O)c3ccc([N+](=O)[O-])o3)nc2c1,-1,74,56*,-13,24,10,54*
COc1cccc(-c2cc(C(=O)Nc3cc(OC)c(OC)c(OC)c3)no2)c1,25,-10,51*,-6,45,·,42*
CC(C)OC(=O)C(C)Nc1n[nH]c(=S)[nH]c1=O (stereo not given),7,-3,6,-14,21,-5,·
CCN(CC)c1ccc(/C=N/N(c2ccccc2)c2ccccc2)c(O)c1,2,0,9,-6,7,-3,·
Cc1nc2c(Br)c(C)nn2c2c1CCC2,2,-3,48*,-2,6,3,30
O=C(c1cccs1)c1c[nH]cc1-c1ccccc1,28,·,52*,11,29,-6,38*
Cc1nc(N)sc1-c1csc(Nc2ccc(Cl)cn2)n1,31,-25,57*,0,48,8,38*
O=C(CNC(=S)N(Cc1ccccc1)Cc1ccccc1F)NCCc1ccccc1,11,·,41*,2,17,3,24
CCSc1nnc(NC(=O)CN2C(=O)N(C)C3(CCCCC3)C2=O)s1,10,15,97*,-13,9,·,13
Clc1ccc(Cn2c(/C=C/c3ccco3)nc3ccccc32)cc1,31,8,48*,7,45,12,40*
CCn1c(CSc2nc3ccccc3s2)n[nH]c1=S,33,-19,42*,-2,33,3,32*
COc1ccccc1N1CCN(C(=O)c2ccc(-c3ccccc3)cc2)CC1,28,-12,41*,1,31,8,27
COc1ccc(C(=O)NNS(=O)(=O)c2ccccc2)cc1,-12,-18,7,10,2,2,·
O=C(C1CCCCC1)N1CCC(c2nc3c(nnn3Cc3ccccc3Cl)c(=O)[nH]2)CC1,·,0,·,-13,·,·,·
CN(C)CCCN(C(=O)c1ccc(S(=O)(=O)N2CCc3ccccc3C2)cc1)c1nc2c(F)cc(F)cc2s1,14,-14,42*,8,23,8,35*
N#CCC(=O)N1CCN(Cc2ccc3c(c2)OCO3)CC1,6,·,-5,0,10,-14,·
CC(=O)NC1C(O)OC(CO)C(O)C1O (stereo not given),-4,-13,-8,-8,3,1,·
CC(C)=C1C2CCC1C(C(=O)NCCc1ccccc1)C2C(=O)O (stereo not given),1,-8,44*,2,28,-3,23
CCOc1ccc(-c2nc(CSCC(=O)NC3CCCc4ccccc43)c(C)o2)cc1 (stereo not given),35,·,40*,24,36,28,25
Cc1ccc(C(CNS(=O)(=O)c2ccc([N+](=O)[O-])cc2)N2CCN(C)CC2)cc1 (stereo not given),-3,9,0,-2,-11,-1,·
O=C(NNC(=S)Nc1ccc(Br)cc1)c1ccccc1,13,-11,26,-1,12,7,·
CC[n+]1c(C)sc2c(C)cc(C)cc21,24,29,42*,-2,29,-1,34*
CC(C)CCNC(=O)C1CC(=O)N(C2CCCC2)C1 (stereo not given),-6,·,1,-10,6,14,·
O=C1N/C(=C/c2ccc(Br)s2)C(=O)N1c1ccccc1,-7,-5,46*,-7,11,-6,30
Cc1oc(-c2ccc(F)cc2)nc1CN(Cc1ccccn1)CC1CCCO1 (stereo not given),8,2,15,27,19,61*,·
SMILES,TIM10 inh,PfHsp90 set2,tim10-1 inh,ATG4B inhibitor,tim23-1 inh,SKKanGAS inh,tim10-1 confirm
CCOC(=O)C1(CCCc2ccccc2)CCN(Cc2nccn2CC)CC1,26,3,41*,0,18,-7,30
Cc1ccc2nc(C(F)(F)F)c(C#N)c(N)c2c1,24,·,18,-4,25,1,·
Cc1nc(N2CCN(C)CC2)c2cc(-c3ccccc3)sc2n1,-12,·,-1,-2,-9,-2,·
CCOc1ccc(-c2[nH]ncc2Oc2ccccc2OC)c(O)c1,28,-3,20,9,27,13,·
COc1ccc(C)cc1Nc1nc(N)c2cc(OC)c(OC)cc2n1,1,-23,19,-21,12,-2,·
CC(=O)/C(N=Nc1cccc(C(F)(F)F)c1)=C(\C)O,-10,-5,9,-3,9,-17,·
CNC(=S)N/N=C/c1c(C)nn(-c2ccccc2)c1Cl,2,15,27,-8,11,-6,·
CSCc1ccc(C(=O)N2CCCC(Nc3ccc4c(c3)OCCO4)C2)o1 (stereo not given),19,8,27,3,20,0,·
CS(=O)(=O)c1ccc(-c2cccc(NC(=O)COc3ccc(Cl)cc3)c2)nn1,4,-65,-5,-6,-16,0,·
O=C1NC(=O)c2cc(NC(=O)C3CCCO3)ccc21 (stereo not given),-10,-11,3,16,6,8,·
Cc1nn(Cc2cccc(C(=O)NC34CC5CC(CC(C5)C3)C4)c2)c(C)c1Br,20,9,43*,1,26,17,28
FC(F)(F)c1nnc(-c2ccccc2)nc1Oc1ccc(Cl)cc1Cl,12,-4,51*,-7,44,-4,47*
Nn1c(SCC(=O)N2CCOCC2)nnc1-c1cccnc1,1,-9,-14,-3,-4,·,·
Nc1c(C(=O)c2ccccc2)sc2snc(SCC(=O)c3ccccc3)c12,18,-13,62*,2,28,49,66*
COc1ccc(C(=O)ON=C2C=C(C)C(=O)C(C)=C2)cc1,22,16,48*,-3,36,3,21
O=C(NCCCN1CCOCC1)c1ccc(/C=C2\Oc3ccccc3N(Cc3ccccc3F)C2=O)cc1,9,23,47*,-5,42,14,12
CC(Oc1cccc2ccccc12)C(=O)N/N=C/c1cccnc1 (stereo not given),7,2,44*,-6,22,-5,-3
COc1ccccc1N1CCN(C(=O)c2ccc(C(C)(C)C)cc2)CC1,34,-19,50*,-2,43,3,26

# Screening results from PubChem BioAssay.
